Data taken from the supplement of paper PMC10338343.
± gives the standard deviation. The full ranking holds about 3,700 sequences; the median of “pre-steady-state target cleavage rate” is about 0.02, and the highest 2% start at about 0.23. The full list was thinned out, with the highest values kept by preference.

system: MILI (PIWIL2) piRISC loaded with Kctd7 piRNA (26 nt); test: pre-steady-state target cleavage rate (min^-1); MIWI and MILI are mouse PIWI proteins and EfPiwi is from a freshwater sponge; tags in brackets are library labels; higher = faster piRNA-guided slicing of the target; conditions: guide: Kctd7 piRNA 5'p-UGUUAAUCUCUCAGAGAAGGUGACAG; auxiliary factor: 500 nM mouse GTSF1
Experimental: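 Cleave-'n-Seq: a library of target RNAs (target site embedded in constant flanks, ACAGCATTCCGCGTTAGTGATATCCG... 5' flank; DNA-blocked outside the site) at 0.1 nM was incubated with 1 nM active mouse MILI or MIWI piRISC (synthetic 5'-monophosphorylated piRNA guide) with or without 500 nM mouse GTSF1 at 33 °C for 1 min to 16 h. Uncleaved targets were sequenced and normalised to non-target controls, and the pooled three trials were fitted to a burst-and-steady-state model to give the pre-steady-state cleavage rate (min^-1; k3 is constrained to at most 1e-4). Sequence is the target site only; target names encode pairing extent (gX:gY) and contiguous / 1-mismatch / 2-mismatch / bulge geometry. Fits with R² ≤ 0 are excluded.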

Row | Sequence | pre-steady-state target cleavage rate
1 | UAGUGAGUCACCUUCUCUGAGAGUUAAACA | 0.297 ± 0.086
2 | UAGUGACUCACCUUCUGUGACAGAUUAACA | 0.0678 ± 0.011
3 | UAGUGACAGACCUUAUCUGAGAGAUUAACA | 0.0894 ± 0.017
4 | UAGUGAGUCACCUUCUCUGAGAGAUUAAA | 0.202 ± 0.045
5 | UAGUCUGUCACCUUCUCUGAGAGAUUGAACA | 0.214 ± 0.029
6 | UAGUGACACACCUUGUCUGAGACAUUAACA | 0.0978 ± 0.026
7 | UAGUGUCUCACCUUCUCUGAGAGAUUAUGA | 0.0163 ± 0.0063
8 | UAGUCUGUCACCUGCUCUGAGAGAUUAACA | 0.175 ± 0.011
9 | UAGUGACAGUCCUUCUCAGAGAGAUUUACA | 0.0138 ± 0.0054
10 | UAGUGACUCACCUUCUCUGAGAGUUUAACA | 0.118 ± 0.028
11 | UAGUGAGUCACCUUCUCUGAGAGUAUUAACA | 0.158 ± 0.019
12 | UAGUCUCUCACCUUGUCUGAGAGAUUAACA | 0.0068 ± 0.0039
13 | UAGUCUGUCACCUUCUCUGAGAGAUCAACA | 0.114 ± 0.018
14 | UAGUGAGACACCUUCUCUGAGAGAUUAACA | 0.185 ± 0.011
15 | UAGUGUGUCACCUUCUCUGAGAGUUUAACA | 0.316 ± 0.078
16 | UAGUGUGUCACCUUCUCUGAGAGAUUAAUCA | 0.18 ± 0.032
17 | UAGUGAGUCACCUUCUCUGAGAGAUUAAUCA | 0.292 ± 0.053
18 | UAGUCUGUCACCUUCUUGAGAGAUUAACA | 0.07 ± 0.023
19 | UAGUCUGUCACCUUCUCUGAGAGACUUAACA | 0.145 ± 0.024
20 | UAGUGAGUCACCUUCUCUGAGAGUUUAUGA | 0.275 ± 0.092
21 | UAGUGAGUCACCCUUCUCUGAGAGAUUAACA | 0.19 ± 0.02
22 | UAGUCUGUCACCUUCUCUGAGAGAUUGACA | 0.246 ± 0.044
23 | UAGUGAGUCACCUUCUGUGUGAGAUUAACA | 0.0434 ± 0.0067
24 | UAGUGAGUCACCUUCUCUGAGAGACUUAACA | 0.137 ± 0.032
25 | UAGUGUGUCACCUUCUCUGAGAGAUUAAGA | 0.145 ± 0.036

Row | Sequence | pre-steady-state target cleavage rate
26 | UAGUGACACAGCUUCUCUGAGAGAUAAACA | 0.0211 ± 0.0068
27 | UAGUGACAGUCCGUCUCUGAGAGAUUAACA | 0.0557 ± 0.0066
28 | UAGUCUGUCACCUUCUCUGAGAGUUAACA | 0.278 ± 0.082
29 | UAGUGACACACCUUCUCAGAGAGAUUAUGA | 0.0269 ± 0.01
30 | UAGUCUGUCACCUUCUUUGAGAGAUUAACA | 0.259 ± 0.019
31 | UAGUCUCUCACCAUCUCUGAGAGAUUAACA | 0.0256 ± 0.0069
32 | UAGUGACUCACCUUCUCUGAGAGCUUAACA | 0.156 ± 0.022
33 | UAGUCUGUCACCUUCUCUCAGAGAUUAACA | 0.064 ± 0.0081
34 | UAGUGUGUCACCUUCUCUGAGAGUUUAUGA | 0.0769 ± 0.038
35 | UAGUGACAGUGGAAGAGAGAGAGAUUGAACA | < 0.0001
36 | UAGUGUGUCACCUUCUCUGAGAGAUUAACU [g2:g25:cont:t1U] | 0.187 ± 0.015
37 | UAGUCUGUCACCUUCUCUGAGAGAGUAACA | 0.245 ± 0.033
38 | UAGUCUGUCACCUUCUCUGAGAGACUAACA | 0.149 ± 0.027
39 | UAGUGAGUCACCUUCUCUGAGAGAUUGACA | 0.208 ± 0.042
40 | UAGUGACACACCUUCUCUGAGAGAAAUACA | 0.0296 ± 0.013
41 | UAGUGAGUCACCUUCUCUGAGAGUUUUACA | 0.257 ± 0.078
42 | UAGUGUGUCACCUUCUCUCUGAGAUUAACA | 0.0138 ± 0.004
43 | UAGUGUGUCACCUUUUCUGAGAGAUUAACA | 0.249 ± 0.02
44 | UAGUGACUCACCUUCUCUGAGAGAUUUUCA | 0.0728 ± 0.019
45 | UAGUGUGUCACCUUCUCUGAGAGAUUGAACA | 0.0931 ± 0.017
46 | UAGUGACUCACCUUCUCUGAGAGCAUUAACA | 0.144 ± 0.016
47 | UAGUGACAGACCUUCUCUGAGAGAUUAGCA | 0.0252 ± 0.013
48 | UAGUGACACAGGUUCUCUGAGAGAUUAAGA | 0.00675 ± 0.0025
49 | UAGUGACACACCAUCUCUGAGAGAUUAUGA | 0.00752 ± 0.0041
50 | UAGUGUGUCACCUUCGUCUGAGAGAUUAACA | 0.088 ± 0.012

Row | Sequence | pre-steady-state target cleavage rate
51 | UAGUGACAGUGGAAGAGUGACAGAUUAACA | < 0.0001
52 | UAGUGUGACACCAUCUCUGAGAGAUUAACA | 0.137 ± 0.011
53 | UAGUCUGUCACCUUCUCUGAGAGAUGUAACA | 0.211 ± 0.03
54 | UAGUCUGUCACCUUCUCUGAGAGAGUUAACA | 0.297 ± 0.035
55 | UAGUGAGUCACCUUCUCUGAGAGUAAAACA | 0.14 ± 0.045
56 | UAGUGACAGUCCUUCUCUGAGAGUAAUUGA [g8:g20:cont:t1A] | < 0.0001
57 | UAGUGUGUCACCUUCUCUGAGAGAUUAAUA | 0.236 ± 0.037
58 | UAGUGUGUCACCUUCUCUGAGAGAAUUAACA | 0.277 ± 0.048
59 | UAGUGAGUCUCCUUCACUGAGAGAUUAACA | 0.166 ± 0.016
60 | UAGUGAGUCACCUUCUCUGAGAGAUGUAACA | 0.312 ± 0.047
61 | UAGUCCUGUCACCUUCUCUGAGAGAUUAACA | 0.275 ± 0.026
62 | UAGUGACUCAUCCUUCUCUGAGAGAUUAACA | 0.0582 ± 0.0061
63 | UAGUGACAGUGGAAGAGUGAGGAGAUUAACA | < 0.0001
64 | UAGUGUGUCACCUUCUCUGUGAGUUUAACA | 0.0386 ± 0.0085
65 | UAGUGACAGUGCUUCUCUGAGAGAUUAUCA | 0.00765 ± 0.0025
66 | UAGUCAGUCACCUUCUCUGAGAGUUUAACA | 0.261 ± 0.041
67 | UAGUGACUCACCUUCUCUGAGAGAUUCAACA | 0.221 ± 0.035
68 | UAGUCUGUCACCAUCACUGAGAGAUUAACA | 0.11 ± 0.0083
69 | UAGUGAGUCCCCUUCUCUGAGAGAUUAACA | 0.214 ± 0.021
70 | UAGUGAGUCACCUUCUCUGAGAGAUUUAACA | 0.225 ± 0.04
71 | UAGUGAGUCACCUUCCUCUGAGAGAUUAACA | 0.148 ± 0.019
72 | UAGUGUGAUCACCUUCUCUGAGAGAUUAACA | 0.24 ± 0.018
73 | UAGUGAGUGACCUUCUCUGAGAGAUUAUGA | 0.0378 ± 0.011
